Assay results published in ChEMBL document CHEMBL1157539, “Thousands of chemical starting points for antimalarial lead identification” (Nature, 2010).

Key:
Format in all cases: functional
Plasmodium falciparum [1] = test: GSK_TCMDC: Inhibition of Plasmodium falciparum 3D7 in whole red blood cells, using parasite LDH activity as an index of growth. Test compounds present at 2uM
Plasmodium falciparum [2] = test: GSK_TCMDC: Inhibition of Plasmodium falciparum Dd2 in whole red blood cells, using parasite LDH activity as an index of growth. Test compounds present at 2uM
HepG2 = test: GSK_TCMDC: Percent inhibition of human HepG2 cell line. Test compounds present at 10uM.

Row | SMILES | Inhibition (Plasmodium falciparum [1]) [%] | Inhibition (Plasmodium falciparum [2]) [%] | Inhibition (HepG2) [%]
1 | O=C(O)C(F)(F)F.c1cc(CNCCc2ccncc2)cc(-c2csc(-c3nc4ccccc4[nH]3)c2)c1 | 100 | 99 | 16
2 | Fc1ccc(-c2cc3ncnc(N4CCN(CCN5CCCC5)CC4)c3s2)cc1 | 98 | 40 | 25
3 | Cc1ccc2nc(-c3ccc(C(=O)NC4CCN(Cc5ccccc5)CC4)s3)[nH]c2c1 | 97 | 83 | 13
4 | Cc1ccccc1CNc1noc(-c2c(F)cccc2Cl)n1 | 97 | 90 | 14
5 | O=C(O)C(=O)O.c1ccc(C2CCC(N3CCC(N4CCCC4)CC3)CC2)cc1 (configuration not stated) | 100 | 46 | 9
6 | Oc1cc(Nc2ccnc3cc(I)ccc23)c(F)cc1Cl | 92 | 77 | 0
7 | CCCCCC(C)N/C(=N/c1cccc(Cl)c1Cl)Nc1ccc(C#N)cc1O (configuration not stated) | 100 | 98 | 28
8 | Cc1sc(CNCCCNc2cc(=O)c3ccccc3[nH]2)c(C(F)(F)F)c1C.Cl | 99 | 70 | 0
9 | CN1CCN(CCCN(Cc2ccc(-c3cccc(CNCc4ccc5c(c4)OCO5)c3)cc2)C(=O)CCC2CCCC2)CC1.O=C(O)C(F)(F)F | 92 | 85 | 24
10 | O=C(NC1CCCCC1)c1ccc(O)c(-c2cccc(C(F)(F)F)c2)c1 | 97 | 87 | 8
11 | CC(=O)Nc1cccc(C(=O)Nc2nc3ccc(-c4cc(=O)[nH]c(Nc5ccccc5Cl)n4)cc3[nH]2)c1 | 99 | 62 | 0
12 | CCCCN(Cc1cnccc1-c1ccc(Br)cc1)c1ccc(C(O)(C(F)(F)F)C(F)(F)F)cc1.O=C(O)C(F)(F)F | 87 | 45 | 10
13 | CC(C)CCCC(C)(C)NC[C@@H](O)[C@H](Cc1ccccc1)NC(=O)c1cccc(CCC2CC2)c1 | 98 | 52 | 100
14 | CN1CCN(c2cc(NC(=O)Nc3cccc(Cl)c3Cl)ccc2Cl)CC1.Cl | 100 | 21 | 2
15 | C=Cc1ccc(-c2c(C)[nH]c(C)c(Br)c2=O)cc1 | 98 | 96 | 0
16 | COc1ccc2c(N/N=C/c3cccc([N+](=O)[O-])c3)ccnc2c1 | 100 | 99 | 0
17 | Cc1nc(N)nc(N)c1-c1ccc(Br)cc1 | 98 | 1 | 46
18 | CNCCCNc1ccnc2cc(Cl)ccc12 | 100 | 25 | 11
19 | CN(C)CCOc1ccc(N2CCN(CCCCNC(=O)c3ccc(NC(=O)c4ccc(Cl)cc4)cc3)CC2)cc1 | 99 | 98 | 13
20 | Cc1ccc2c(=NN=Cc3cccc(Cl)c3)cc(C)[nH]c2c1 | 96 | 52 | 50
21 | O=C(Cn1c(CCc2cccc(F)c2F)nc(=O)c2ccccc21)N(CCCN1CCCC1)Cc1ccc(-c2ccc(C(F)(F)F)cc2)cc1.O=C(O)C(O)C(O)C(=O)O | 100 | 80 | 54
22 | CN(CCc1ccccn1)c1cccc2c1nc(-c1cccnc1)n2CCNCc1ccccc1.O=C(O)C(F)(F)F | 90 | 97 | 12
23 | CC(O)C(=O)O.COc1cc(Cc2cnc(N)nc2N)c2c(c1OC)OC(C)(C)C=C2 | 93 | 2 | 7
24 | CCc1ccc(CN(CCCOc2cccc(CC(=O)NCc3c[nH]cn3)c2)Cc2ccc(-n3ccnc3)cc2)cc1 | 99 | 28 | 1
25 | COc1cc(CN2CCC(NC(=O)[C@H](Cc3ccccc3)NC(=O)Nc3ccc(Oc4ccccc4)cc3)C2)ccc1O (some centres not stated) | 92 | 0 | 10
26 | O=C(Nc1ccc(C(F)(F)F)cc1)NC1CCN(c2ccnc3ccccc23)CC1.O=C(O)C(F)(F)F | 100 | 62 | 46
27 | O=C(O)c1cc(C(F)(F)F)co1 | 96 | 19 | 0
28 | O=C(NC1CC1)c1cnc(N2CCC(COc3cccc(F)c3)CC2)c(Cl)c1 | 89 | 87 | 1
29 | Cc1cc(-c2ccc(CN3Cc4ccccc4C3)cc2)ccc1S(=O)(=O)NCCN1CCCC1.O=C(O)C(F)(F)F | 94 | 10 | 49
